Reference: PubChem BioAssay (NCI)
The panel holds about 79,000 compounds, 15% with a hit somewhere; the sample as a whole holds those more often. A number with no mark means an inactive call. Activity calls are given as the source filed them. No stated cut-off is given here; in the data, active means growth inhibition above about 70%; inactive means the rest.

assay: NCI Yeast Anticancer Drug Screen. Data for the rad50 strain (AID 155);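 further: 0% = growth of vehicle-only cultures of the same strain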; conditions: S. cerevisiae rad50 strain growth inhibition; at 5.0 µM (retest, dose inferred, filed as 0.5); hits give high values
In short: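 Vehicle-treated cultures provide the reference for the growth inhibition reported for compound-exposed, repair-deficient yeast.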

In order of falling growth inhibition:
1. COC(=O)C12OCC34C(CC5C(C)C6=CC(=O)OC6=CC5(C)C3C(O)C1O)OC(=O)C(OC(C)=O)C24 (stereo not drawn)  69%
2. CCOC(=O)C[P+](c1ccc(C)cc1)(c1ccc(C)cc1)c1ccc(C)cc1  39%
3. CC(=O)Nc1ccc(C(=O)C(C)Br)cc1 (stereo not drawn)  38%
4. O=C(CC(=O)c1ccccc1NC1=Cc2ccccc2C(=O)C1=O)C(=O)NC1=C(Cl)C(=O)c2ccccc2C1=O  36%
5. O=c1cccccc1[O-].O=c1cccccc1[O-].O=c1cccccc1[O-].[Ce+3]  31%
6. CSC(=S)n1nc(-c2cccs2)c(N=Nc2ccc(Cl)cc2)c1C(F)(F)F  29%
7. COC(=O)[C@@]12OC[C@]34[C@H]([C@@H](O)[C@@H]1O)[C@@]1(C)CC(=O)C(O)=C(C)[C@@H]1C[C@H]3OC(=O)[C@H](OC(=O)C(Cc1ccccc1)NC(=O)OC(C)(C)C)[C@@H]24 (stereo partly drawn)  24%
8. COc1ccc2c(c1)[n+]([O-])c(C(N)=O)c(N)[n+]2[O-]  23%
9. CC1(C)C(=O)N(CCCCCCN2C(=O)C(C)(C)c3ccccc32)c2ccccc21  20%
10. O=C(c1ccccc1)c1c(CO[N+](=O)[O-])n([O-])c2ccccc2[n+]1=O  20%
11. O=S(=O)(c1cc(Cl)ccc1Cl)N1CCc2ccccc2C1  14%
12. CC(=O)Nc1cccc2c1ccc1ccc3ccccc3c12  13%
13. CC1C(C(=O)O)CC([N+](=O)[O-])C(Cl)C1[N+](=O)[O-] (stereo not drawn)  13%
14. O=c1[nH]c2ccccc2c2cccc(F)c12  12%
15. O=C(CNS(=O)(=O)Cc1ccccc1)NCC(=O)NNc1ccccc1  12%
16. COc1ccc(-c2noc(=O)c3ccccc23)cc1  11%
17. CCc1cccc(C)c1N1C(=O)C(=O)C(c2nc3ccccc3o2)/C(=N\NS(=O)(=O)c2ccc(C)cc2)C1=O (stereo not drawn)  7%
18. CC(=O)OC(C#N)CC(C)(C)/[N+]([O-])=[N+](\[O-])C(C)(C)CC(C#N)OC(C)=O (stereo not drawn)  6%
19. O=[N+]([O-])C1=Cc2ccccc2S(=O)(=O)CC1  6%
20. Fc1ccc(NC(=S)SCc2ccccc2)cc1F  4%
21. COc1cc(Cc2n[nH]c(=S)n2-c2ccccc2)c(S(N)(=O)=O)cc1OC  4%
22. COc1ccc(/C=N/n2c(C)nc3c(sc(=S)n3-c3ccccc3)c2=O)cc1  3%
23. O=C(O)C1(Cc2ccc3c(c2)CCC3)Cc2cc3c(cc2C1)CCC3  2%
24. O=[N+]([O-])c1cccc2c1[nH]c1c(-c3ccccc3)nccc12  2%
25. CCCCCN(CCCCC)CCNc1ccc(C)c2sc3ccccc3c(=O)c12  2%
26. NCC1CCNCC1  2%
27. CCOC(=O)CC(=O)/C=C/c1ccncc1  1%
28. O=C(c1c(F)c(F)c(F)c(F)c1F)N1CCN(C(=O)c2c(F)c(F)c(F)c(F)c2F)C1=S  0%
29. CCN(CC)c1ccc(N=C2C=C(C(=O)Nc3cccc(Cl)c3)C(=O)c3ccccc32)c(C)c1  -1%
30. CCOC(=O)C(Cc1cn(S(=O)(=O)c2ccccc2)c2ccccc12)(NC(C)=O)C(=O)OCC  -2%
31. CC(=O)N1C=C2CCC3c4ccccc4NC3C2CC1 (stereo not drawn)  -2%
32. C[N+](C)(C)CCN(Cc1cccs1)c1ccccn1  -2%
33. CCC[C@H]1[C@H](CCC)[C@@]2(OC(=O)C3=C2CCC=C3)[C@]12OC(=O)C1=C2CCC=C1  -2%
34. C=CC[P+](CC[P+](CC=C)(c1ccccc1)c1ccccc1)(c1ccccc1)c1ccccc1  -2%
35. O=C(NCCl)Nc1ccccc1  -3%
36. c1ccc([B-](c2ccccc2)(c2ccccc2)c2ccccc2)cc1  -3%
37. Cc1c2c(c(C)c3c4c(oc13)CCCC4)C=NCC2  -4%
38. Cc1ccc(-[n+]2cc([O-])on2)cc1  -11%
39. c1ccc([P+](c2ccccc2)(c2ccccc2)C2CCCC2)cc1  -18%

same assay, conditions: S. cerevisiae rad50 strain growth inhibition; at 50.0 µM (retest, dose inferred, filed as 5.0); hits give high values

For `CCOC(=O)C[P+](c1ccc(C)cc1)(c1ccc(C)cc1)c1ccc(C)cc1`, the growth inhibition was 96% (active).
In the case of `O=c1[nH]c2ccccc2c2cccc(F)c12`, the growth inhibition is reported as 89% (active).
In the case of `O=C(c1c(F)c(F)c(F)c(F)c1F)N1CCN(C(=O)c2c(F)c(F)c(F)c(F)c2F)C1=S`, the growth inhibition is reported as 91% (active).
With `COC(=O)C12OCC34C(CC5C(C)C6=CC(=O)OC6=CC5(C)C3C(O)C1O)OC(=O)C(OC(C)=O)C24` (stereo not drawn) the growth inhibition was 99% (active).
With `O=[N+]([O-])C1=Cc2ccccc2S(=O)(=O)CC1` the growth inhibition was 93% (active).
For `Fc1ccc(NC(=S)SCc2ccccc2)cc1F`, the growth inhibition was 89% (active).
With `O=[N+]([O-])c1cccc2c1[nH]c1c(-c3ccccc3)nccc12` the growth inhibition was 83% (active).
For `CCCCCN(CCCCC)CCNc1ccc(C)c2sc3ccccc3c(=O)c12`, the growth inhibition was 96% (active).
For `COC(=O)[C@@]12OC[C@]34[C@H]([C@@H](O)[C@@H]1O)[C@@]1(C)CC(=O)C(O)=C(C)[C@@H]1C[C@H]3OC(=O)[C@H](OC(=O)C(Cc1ccccc1)NC(=O)OC(C)(C)C)[C@@H]24` (stereo partly drawn), the growth inhibition was 73% (active).
With `CC(=O)Nc1ccc(C(=O)C(C)Br)cc1` (stereo not drawn) the growth inhibition was 99% (active).
For `COc1ccc2c(c1)[n+]([O-])c(C(N)=O)c(N)[n+]2[O-]`, the growth inhibition was 100% (active).
For `O=C(c1ccccc1)c1c(CO[N+](=O)[O-])n([O-])c2ccccc2[n+]1=O`, the growth inhibition was 97% (active).
For `CCC[C@H]1[C@H](CCC)[C@@]2(OC(=O)C3=C2CCC=C3)[C@]12OC(=O)C1=C2CCC=C1`, the growth inhibition was 98% (active).
With `O=C(CC(=O)c1ccccc1NC1=Cc2ccccc2C(=O)C1=O)C(=O)NC1=C(Cl)C(=O)c2ccccc2C1=O` the growth inhibition was 92% (active).

In order of falling growth inhibition:
1. CSC(=S)n1nc(-c2cccs2)c(N=Nc2ccc(Cl)cc2)c1C(F)(F)F  63%
2. O=C(NCCl)Nc1ccccc1  62%
3. CC1C(C(=O)O)CC([N+](=O)[O-])C(Cl)C1[N+](=O)[O-] (stereo not drawn)  60%
4. O=C(CNS(=O)(=O)Cc1ccccc1)NCC(=O)NNc1ccccc1  55%
5. Cc1c2c(c(C)c3c4c(oc13)CCCC4)C=NCC2  49%
6. CC(=O)OC(C#N)CC(C)(C)/[N+]([O-])=[N+](\[O-])C(C)(C)CC(C#N)OC(C)=O (stereo not drawn)  44%
7. O=c1cccccc1[O-].O=c1cccccc1[O-].O=c1cccccc1[O-].[Ce+3]  31%
8. CC(=O)Nc1cccc2c1ccc1ccc3ccccc3c12  21%
9. CC1(C)C(=O)N(CCCCCCN2C(=O)C(C)(C)c3ccccc32)c2ccccc21  20%
10. CCOC(=O)C(Cc1cn(S(=O)(=O)c2ccccc2)c2ccccc12)(NC(C)=O)C(=O)OCC  17%
11. Cc1ccc(-[n+]2cc([O-])on2)cc1  15%
12. CC(=O)N1C=C2CCC3c4ccccc4NC3C2CC1 (stereo not drawn)  15%
13. c1ccc([P+](c2ccccc2)(c2ccccc2)C2CCCC2)cc1  7%
14. COc1ccc(-c2noc(=O)c3ccccc23)cc1  6%
15. CCOC(=O)CC(=O)/C=C/c1ccncc1  5%
16. COc1cc(Cc2n[nH]c(=S)n2-c2ccccc2)c(S(N)(=O)=O)cc1OC  4%
17. O=S(=O)(c1cc(Cl)ccc1Cl)N1CCc2ccccc2C1  3%
18. O=C(O)C1(Cc2ccc3c(c2)CCC3)Cc2cc3c(cc2C1)CCC3  2%
19. CCc1cccc(C)c1N1C(=O)C(=O)C(c2nc3ccccc3o2)/C(=N\NS(=O)(=O)c2ccc(C)cc2)C1=O (stereo not drawn)  0%
20. C=CC[P+](CC[P+](CC=C)(c1ccccc1)c1ccccc1)(c1ccccc1)c1ccccc1  -3%
21. c1ccc([B-](c2ccccc2)(c2ccccc2)c2ccccc2)cc1  -6%
22. NCC1CCNCC1  -6%
23. C[N+](C)(C)CCN(Cc1cccs1)c1ccccn1  -9%
24. COc1ccc(/C=N/n2c(C)nc3c(sc(=S)n3-c3ccccc3)c2=O)cc1  -12%
25. CCN(CC)c1ccc(N=C2C=C(C(=O)Nc3cccc(Cl)c3)C(=O)c3ccccc32)c(C)c1  -12%
